Data from PubChem BioAssay AID493208 (National Center for Advancing Translational Sciences (NCATS), 2011).
The campaign covered roughly 44,000 compounds. About 340 (0.77%) were called active. Roughly 5% stayed inconclusive and do not appear here. Calls follow the shape of the dose curve; as a rule, active = well fitted inhibition curve with a large enough effect; inconclusive = small, poorly fitted or top-dose-only effect; inactive = flat fitted curve, though single readings scatter. What follows is part of a selection rich in actives, with near analogues and random picks from the rest.

test: Acumen qHTS Assay for Inhibitors of the mTORC1 Signaling Pathway in MEF (Tsc2-/-, p53-/-) Cells: Sytravon; settings: phospho-rpS6 immunofluorescence/PI, 24 h; series mostly up to 38.3 µM; also: nearly all actives have a fitted effect of over 50% in size
Text: NIH Molecular Libraries Probe Production Centers Network [MLPCN] NIH Chemical Genomics Center [NCGC] MLPCN Grant: NS059428-01 Assay Submitter (PI): Blenis, John; Hoffman, Greg; Harvard University NCGC Assay Overview: The mammalian target of rapamycin (mTOR) is an intracellular serine/threonine kinase Aberrant regulation of mTOR signaling plays a causative role in a number of human diseases, including cancer, benign tumors such as lymphangioleiomyomatosis (LAM) and Tuberous Sclerosis Complex (TSC), and metabolic diseases such as diabetes and obesity. This project aims to identify inhibitors of ribosomal protein S6 (rpS6) phosphorylation. The phosphorylation of rpS6 is a key event downstream of mTOR activation. The assay uses a phospho-specific antibody of phospho-rpS6 to detect inhibitors of mTOR activation. Mutations in the Tsc1 and Tsc2 genes are the underlying genetic lesions responsible for TSC, causing constitutive activation of the mTORC1 pathway and leading to profound effects on cell metabolism. Aberrant metabolism in cancer has recently received significant attention as a target to develop therapeutic agents in the treatment of cancer.1 As Tsc2-/- cells have lost the ability to respond to energy and growth factor deprivation, these cells are unable to properly down regulate cellular biosynthetic processes in response to metabolic stress, and are thus extremely sensitive to glucose deprivation-induced death.2 A central goal of this project is to explore the unique cell survival and metabolic properties of cells with Tsc1 or Tsc2 by screening for compounds that selectively target the Tsc2-/- MEFs by screening both Tsc2-/- and WT MEF cell lines. We hope to better understand these aspects of TSC physiology in order to exploit them for therapeutic benefit.
NCGC Acumen Assay Protocol Summary: For quantitative high throughput analysis of mTORC1 signaling, we developed a cell-based assay for immuno-fluorescence based detection of rpS6 phosphorylation on the Acumen Explorer that will be used a platform for the primary small molecule screen. Mouse embryonic fibroblasts (MEFs) are cultured in 1536-well plates using DMEM + 10% FBS. Twenty-four hrs after plating, test compounds (solubilized in DMSO) are delivered and incubated with the cells for 24 hrs at 37 degree Celsius. Following the incubation, media with compound is aspirated and the cells are fixed in 4% paraformaldehyde (PFA) containing PBS + 0.2% TX-100. Next, PFA is aspirated, cells are washed two times with PBS plus 0.2% TX-100 and the cells are blocked for 1 hr at room temperature (blocking buffer: LiCOR Blocking Buffer plus 0.2% TX-100). […] Cells are washed two times with PBS plus 0.2% TX-100, and stained with 10 uM propidium iodide (PI) for 20-25 minutes for cell number measurement (1:500 dilution of Hoescht staining is also added for IN Cell imaging). The plates are scanned on the Acumen Explorer laser scanning instrument (TTP Labtech) using the 488nm laser for simultaneous excitation of the Alexa-488 and PI. […] The normalized phospho-S6 staining is calculated as the ratio of the integrated Alexa 488 intensity divided by the integrated PI intensity for the single concentration rapamycin control (7.5 nM) and DMSO columns. […] Inhibition of the pathway is defined based on the normalized phospho-S6 intensity in rapamycin treated cells. Active cells are defined as those with a normalized phospho-S6 staining above this threshold, and each treatment is reported as the % positive cells in the well, where thresholds are defined by selecting wells with the highest and lowest signal and differentiating between the % non-active and % active populations. In addition to the pathway specific phospho-S6 endpoint, the number of PI stained cells from the Acumen is recorded as a measure of cell viability. The primary screen was performed with a MEF cell line in a defined genetic background, Tsc2-/-, p53-/- cell line stably transfected with an empty vector control (Tsc2-/- MEF).

Potency, inactive:
O=C(Nc1ccc2c(c1)OCO2)c1cc(-c2cccc(Cl)c2)on1
O=C(Cn1c(=O)n(-c2ccc(F)cc2)c(=O)c2sc3ccccc3c21)NC1CCCC1
Cc1cccc(CCNC(=O)c2ccc3c(c2)nc2n3CCC(C)C2)c1 (stereo not drawn)
CCCCOc1ccc(Cn2c(=O)oc3ccc(C)cc32)cc1OC
CCOc1ccccc1N(CC)C(=O)c1cc2ccc3cccnc3c2[nH]1
N#Cc1ccccc1Cn1cnc2nc3c(cc2c1=O)CCCC3
CCc1cccc(NC(=O)c2cnc(N3CCOCC3)c3ccccc23)c1
COc1cccc(NC(=O)CN2C(=O)c3ccccc3Sc3ncccc32)c1
Cc1cc(C)c2oc(-c3cccc(NC(=O)c4cccc(F)c4)c3C)nc2c1
COc1cccc(C(=O)Nc2nnc(S(=O)(=O)N3CCOCC3)s2)c1
O=C(CCSCc1ccccc1F)N1CCN(c2ccc(Cl)cc2)CC1
CCc1ccc(CNCc2c(C(=O)O)n(Cc3ccc(F)cc3Cl)c3cc(OC)ccc23)cc1
CCc1ccc(C(=O)CC2(O)C(=O)N(CCc3ccccc3)c3ccc(Br)cc32)cc1 (stereo not drawn)
O=C(C1CCCN(S(=O)(=O)c2cccc3nonc23)C1)N1CCN(c2ccccc2F)CC1 (stereo not drawn)
Cc1cccc(NC(=O)C2CCN(S(=O)(=O)c3c(C)noc3/C=C/c3ccco3)CC2)c1
CCOc1ccc(-n2c(SCC(=O)NCc3ccccc3)nc3n[nH]c(C)c3c2=N)cc1
COc1ccccc1NC(=O)C(=O)c1cc(C)n(-c2ccccc2F)c1C
CCOc1ccccc1NC(=O)CSc1ncc(S(=O)(=O)c2ccc(C(C)(C)C)cc2)c(=O)[nH]1
COC(=O)c1ccccc1NC(=O)Cn1c(=O)cc(C)c2c(C)nn(-c3cccc(Cl)c3C)c21
Cc1nn2c(=O)cc(COC(=O)c3ccccc3NC(=O)COc3ccccc3C)nc2s1
COc1ccc(C)cc1NC(=O)COCc1cc(-c2cccs2)on1
COc1ccc(-c2nc3nc(C)cc(C)n3c2Nc2c(C)cccc2C)cc1
CC1=C(c2ccc(F)cc2)S(=O)(=O)N=C1N1CCC(C(=O)NCCc2ccccc2C)CC1
CCN(CC)c1ccc(NS(=O)(=O)c2cc(-c3cc(C)no3)ccc2C)c(C)c1
O=C1OC(C(=O)Nc2cccc(Br)c2)Cc2ccccc21 (stereo not drawn)
CCCCN1CC(c2nc3ccccc3n2CCCCOc2ccc(C)cc2C)CC1=O (stereo not drawn)
COc1cccc(CNC(=O)C2CCN(S(=O)(=O)c3ccc4c(ccn4C)c3)CC2)c1
COc1ccc(NC(=O)c2ccc3oc(=O)c(S(=O)(=O)c4ccc(F)cc4)cc3c2)c(OC)c1
CCOc1cc(C2C(C(=O)Nc3ccc(OC)cc3)=C(C)Nc3nc(SC)nn32)ccc1O (stereo not drawn)
CCOc1ccc(-n2c(C)nc3c(cnn3-c3ccc(C)cc3)c2=O)cc1
CN(C)CCCn1c(-c2ccc(Cl)cc2)csc1=Nc1ccccc1
CC(C)c1ccc(NC(=O)c2ccc(Cn3nc(N4CCN(c5ccccc5)CC4)ccc3=O)o2)cc1
CCOc1ccccc1NC(=O)C1=C(C)Nc2ncnn2C1c1ccc(NC(C)=O)cc1 (stereo not drawn)
